KAT2A inh – qHTS Assay for Inhibitors of GCN5L2. GCN5L2 HAT assay, ThioGlo1 CoA-SH fluorescence. AID 504327, 2011. 390,000 compounds, 0.21% hits. Potency, µM (series often up to 58.9 µM), actives largely listed as inhibitors
Target sequence (Q92830 whole entry, looked up): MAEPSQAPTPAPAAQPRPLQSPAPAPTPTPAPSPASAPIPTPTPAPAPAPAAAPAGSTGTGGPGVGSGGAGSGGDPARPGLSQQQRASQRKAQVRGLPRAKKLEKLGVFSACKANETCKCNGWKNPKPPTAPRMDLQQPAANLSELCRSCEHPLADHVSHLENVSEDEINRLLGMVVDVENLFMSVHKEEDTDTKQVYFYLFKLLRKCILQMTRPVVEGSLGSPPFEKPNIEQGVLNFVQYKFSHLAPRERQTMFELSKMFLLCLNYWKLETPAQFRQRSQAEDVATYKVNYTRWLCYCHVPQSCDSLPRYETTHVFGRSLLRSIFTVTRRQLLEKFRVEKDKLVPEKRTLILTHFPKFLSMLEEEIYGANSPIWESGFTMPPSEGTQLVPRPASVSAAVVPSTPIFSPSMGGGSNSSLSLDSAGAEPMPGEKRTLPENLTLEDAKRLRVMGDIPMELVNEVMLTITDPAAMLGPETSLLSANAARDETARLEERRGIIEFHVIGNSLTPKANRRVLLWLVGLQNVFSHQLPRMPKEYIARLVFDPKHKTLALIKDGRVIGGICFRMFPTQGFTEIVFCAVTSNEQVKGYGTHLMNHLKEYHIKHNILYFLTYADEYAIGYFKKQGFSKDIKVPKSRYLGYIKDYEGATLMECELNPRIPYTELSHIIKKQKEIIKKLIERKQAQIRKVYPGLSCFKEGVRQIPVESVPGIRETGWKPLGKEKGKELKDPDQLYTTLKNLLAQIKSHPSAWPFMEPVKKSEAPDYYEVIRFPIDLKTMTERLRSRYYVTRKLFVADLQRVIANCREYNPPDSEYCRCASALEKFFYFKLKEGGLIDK
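Free CoA generated was detected with ThioGlo1 (50uM) fluorescence at Ex340nm/Em540nm, read immediately and after 20 min at room temperature. Enzyme, 20 nM in HEPES pH 7.5 buffer, saw compounds 15 min before adding 75uM H3(1-25) peptide and 70uM acetyl-CoA.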
ALOX12 inh – Primary qHTS assay for inhibitors of human arachidonate 12S-lipoxygenase (ALOX12): Round 2; Polyunsaturated fatty acid lipoxygenase ALOX12 (Homo sapiens), P18054; purified 12hLO, xylenol orange hydroperoxide absorbance; Potency, µM (doses to about 108 µM), hits mostly inhibitors; 580,000 compounds, 1.1% hits
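Purified human 12hLO (150 nM final) in 25 mM Hepes, 0.01% Triton X-100, pH 7.0 was preincubated 15 min at room temperature with compound. Then 40 uM arachidonic acid was added, 30 min. Hydroperoxide was read by Fe-XO absorbance ratio 573/405 nm.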
PLK1 PBD block – qHTS for Inhibitors of PLK1-PDB (polo-like kinase 1 - polo-box domain): Primary Screen; Serine/threonine-protein kinase PLK1 (Homo sapiens), P53350; Potency, µM, most hits filed as inhibitors; AID 720504, 2013; Plk1 PBD binding of FITC phosphopeptide, fluorescence polarization; 360,000 compounds, 2.8% hits; also: series mostly up to about 57 µM; nearly all actives have a fitted effect of over 65% in size
VDR inh – Inhibitors of the vitamin D receptor (VDR): qHTS | 400,000 compounds, 0.93% hits | AID 504847, 2011 | Vitamin D3 receptor (Homo sapiens), P11473 | Potency, µM, usual class: inhibitors | VDR-SRC2-3 peptide fluorescence polarization, 2 h
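Measured by FP: displacement of SRC2-3 coactivator peptide from VDR by library compounds, following a two-hour ambient incubation.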
A number is an active result; i = inactive; ? = inconclusive; nt = no result shown; ! = a repeat was not active; [ ] = dose if it differs, or a comment. Shown are actives, neighbours in structure and some others; about 3% of the full set was active somewhere. Calls follow the shape of the dose curve; as a rule, active = well fitted curve in the direction sought with a large enough effect; inconclusive = small, poorly fitted or top-dose-only effect, or another doubt; inactive = no such curve, though single readings can be large; an effect the other way counts as inactive or inconclusive.

SMILES	KAT2A inh	ALOX12 inh	PLK1 PBD block	VDR inh
CC(C)c1ccc(OCCN)cc1	nt	i	nt	nt
CCOC(=O)c1c(-c2ccc(-c3ccccc3)cc2)csc1NC(=O)C1C2CCC(O2)C1C(=O)O (stereo unspecified)	i	?	10.6µM	i
CN(C)c1ccc(NC(=S)c2ccccn2)cc1	i	?	13.4µM	i
CCn1c(/C=C/c2cc[n+](C)cc2)nc2ccccc21	?	11µM	i	i
CCOC(=O)C1=C(C)N(C[C@@H]2CC[C@@H](Cc3ccc(-c4ccccc4)cc3)O2)C(=O)NC1c1ccc(SCc2ccco2)c([N+](=O)[O-])c1 (stereo partly specified)	?	18µM	?	i
COc1ccc(CNC(=O)CCn2c(=O)c3cccn3c3ccc(F)cc32)cc1	i	i	27µM	?
Cc1cnc(=O)[nH]c1SCC(=O)c1ccc(F)cc1	i	?	12µM	?
O=C1NCCCCCCN(C(=O)c2ccncc2)[C@H]2C[C@H](c3nc(Cc4ccccc4)no3)C[C@@H]12	nt	i	nt	nt
O=[N+]([O-])c1ccc2c(c1)[nH]c(=S)n2-c1ccccc1	i	i	5.97µM	i
CCOC(=O)Cn1c(=O)oc2ccc(C)cc21	i	i	i	i
CC(=O)OCC1=C(C(=O)O)N2C(=O)C(NC(=O)c3ccc(COc4ccc(Cl)cc4)o3)C2SC1 (stereo unspecified)	i	40µM	?	45µM
CCc1cccc2cc(C(=O)O)[nH]c12	nt	i	nt	nt
CC(C)OC(=O)c1c(NS(=O)(=O)c2ccccc2)sc2c1CCCC2	i	i	2.67µM	?
CC(C)NC(=O)COc1ncnc2ccc(Br)cc12	nt	i	nt	nt
COc1ccc(C)cc1CN(C)C(=O)Cn1c(=O)c2c(ncn2C)n(C)c1=O	nt	i	nt	nt
Cc1ccc(NC(=O)N2CCCCC2c2noc(COc3ccc(F)cc3)n2)cc1F (stereo unspecified)	nt	i	nt	nt
COC(=O)c1ccc(C)c(NC(=O)c2nn(C(C)C)c(=O)c3ccccc23)c1	nt	i	nt	nt
N#Cc1c(C#N)c(-c2ccccc2)n(-c2ccc(C(=O)O)cc2)c1N	i	i	i	i
Cc1coc(C)c1C(=O)CC1(O)C(=O)N(Cc2ccccc2)c2ccccc21 (stereo unspecified)	nt	?	27µM	i
CN(C)c1nc(-c2cn(CCC#N)c3ccccc23)cs1	i	?	27µM	i
CC(=O)Oc1ccc(C(=O)[C@H]2[C@H]3C(=O)N(c4ccc5ccccc5c4)C(=O)[C@H]3[C@@H]3C=CC=NN32)cc1	i	i	i	i
Cc1cccc(C(=O)Nc2nnc(S(=O)(=O)N(C)Cc3ccco3)s2)c1	i	?	?	89µM!
Cc1ccccc1CN1C2=NCCN2c2ccccc21	i	?	27µM	i
NS(=O)(=O)c1ccc(NC(=S)NCc2ccccc2)cc1	i	?	12µM	?
CC(CNC(=O)CCc1nnc2n(CCc3ccccc3)c(=O)c3ccccc3n12)c1ccccc1 (stereo unspecified)	nt	i	nt	nt
SMILES	KAT2A inh	ALOX12 inh	PLK1 PBD block	VDR inh
CCCCc1ccc(/C=C(\C#N)C(N)=S)s1	i	40µM	i	i
CC(=Cc1ccccc1)C=C1SC(=S)N(CCCC(=O)Nc2ccc(C(=O)O)cc2)C1=O	nt	?	24µM	nt
CCc1ccc2nc(C)cc(C(=O)OCC(=O)c3cccc([N+](=O)[O-])c3)c2c1	nt	i	nt	nt
CCn1c(COc2cc(C)c(Cl)c(C)c2)n[nH]c1=S	nt	i	nt	nt
Cc1ccc2oc(=O)c(-c3nc(-c4ccccn4)no3)cc2c1	nt	i	nt	nt
O=C(O)c1ccc(NC(=O)c2cc(-c3ccco3)nc3ccccc23)cc1	nt	7.9µM	nt	nt
Oc1cc(O)cc(C=Cc2ccc(O)c(O)c2)c1	nt	3.1µM	nt	nt
O=C1COc2ccc(-c3ccoc3)nc2CN1Cc1ccccc1	nt	i	nt	nt
CN(C(=O)COC(=O)c1ccc([N+](=O)[O-])cc1)c1ccccc1	i	i	i	i
CCOC(=O)C1CCN(C(c2ccccn2)c2c(C)[nH]c3ccccc23)CC1 (stereo unspecified)	i	?	11.9µM	?
CCN(CC)c1ccc(NC(=O)COc2ccccc2C)cc1S(=O)(=O)Nc1ccccc1OC	i	?	5.3µM	?
O=c1c2ccccc2nc(N/N=C/c2c(O)ccc3ccccc23)n1O	i	?	29.9µM	i
CC(OC(=O)C1=Cc2ccccc2OC1)C(=O)NC1CCCC1 (stereo unspecified)	i	i	i	?
O=C1NC(=S)N/C1=C/c1cccnc1	i	i	24µM	i
COc1ccc(-c2cc3n(n2)C(C(=O)Nc2ccccc2F)CC(=O)N3)cc1OC (stereo unspecified)	nt	i	nt	nt
N#Cc1c(-c2ccc(Cl)cc2Cl)csc1N	nt	20µM	nt	nt
CN/S(=N/S(=O)(=O)c1ccccc1)c1ccc(C)cc1 (stereo unspecified)	i	i	i	i
O=c1cc(-c2ccccc2)oc2cc(OCc3ccccc3)cc(O)c12	i	i	i	i
CCc1ccc(/C=C2/SC(=S)N(CCC(=O)Nc3ccc(C(=O)O)cc3)C2=O)cc1	?	i	nt	nt
CC(=O)Nc1ccc(NC(=O)Cn2c(CC(=O)N3CCCC3)nc3ccccc32)cc1	i	i	29.9µM	i
Cc1ccc(C(C)C)c(Oc2ccc(C#N)c(C#N)c2)c1	nt	i	nt	nt
O=C1OC(c2ccccc2)/C(=C(/O)c2ccc(Cl)cc2)C1=O (stereo unspecified)	i	i	i	45µM
CN(C)CCNC(=O)c1cccc2ccc(-c3ccc(-c4ccccc4)cc3)nc12	nt	40µM	i	i
CC1CCN(S(=O)(=O)c2cccc(S(=O)(=O)N3CCOCC3)c2)CC1	i	i	i	i
Cc1ccc(Cl)cc1N1CCN(Cc2nc3ccsc3c(=O)[nH]2)CC1	i	?	30µM	i
SMILES	KAT2A inh	ALOX12 inh	PLK1 PBD block	VDR inh
c1ccc(OCc2nn3c(CN4CCOCC4)nnc3s2)cc1	nt	10µM	nt	nt
C=CCc1c(C)c2ccc(OCC(=O)c3ccccc3)cc2oc1=O	nt	i	nt	nt
O=C(Cc1c[nH]c2ccccc12)NCc1ccc(Cl)cc1	i	i	i	i
CCCCCCCCCCCC1=C(O)C(=O)C=C(O)C1=O	nt	3.4µM!	30µM	?
COCCNc1nnc(SCC(=O)NC(=O)c2ccc(Cl)cc2)s1	i	i	i	i
CC(C)CC(=O)Nc1ncc([N+](=O)[O-])s1	i	?	11µM	i
Fc1ccccc1Nc1cnc2ccc(-c3ccccc3)nn12	nt	i	nt	nt
O=C(NC1CCCCNC1=O)c1ccc2c(c1)OCCCO2 (stereo unspecified)	nt	i	nt	nt
O=C1CCN(C(=O)COc2ccc(F)cc2)CCCC(c2nc(-c3cnccn3)no2)CCN1 (stereo unspecified)	nt	i	nt	nt
CC(=O)c1ccc(O)cc1	nt	i	nt	nt

Source: PubChem
